This passage reports Potency and outcome results from PubChem BioAssay (NCATS).

The structures appear in SMILES notation. Results filed as inconclusive are left out. A number with no mark means an inactive call. Calls of active or inactive are those of the source. The call rests on the fitted dose curve; in most records, active means well fitted curve in the direction sought with a large enough effect; inconclusive means small, poorly fitted or top-dose-only effect, or another doubt; inactive means no such curve, though single readings can be large; an effect the other way counts as inactive or inconclusive.

The test system of assay [1] is Zika virus NS2B-NS3 protease (unlinked complex). The experiment in a line: Primary screen GU Rhodamine qHTS for Zika virus inhibitors: Unlinked NS2B-NS3 protease assay (AID 1347159). Further: nearly all actives have a fitted effect of over 60% in size. Further: potency means the concentration at half of the fitted maximal effect. The essentials: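 Enzyme 25 nM in Tris-HCl pH 8.0 + 0.01% Tween 20; compounds up to 114 microM, 15 min RT dark; + Rhod110 substrate 1.5 microM; read t0 and 15 min; delta fluorescence → % inhibition → 4-parameter Hill fit.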
(qHTS replaces the single test concentration by a dilution series.)

The subject of assay [2] is Zika virus NS2B-NS3 protease (unlinked). The experiment in a line: Optimization of GU AMC qHTS for Zika virus inhibitors: Unlinked NS2B-NS3 protease assay (AID 1347151). Further: series mostly up to about 52 µM; nearly all actives have a fitted effect of over 80% in size. The essentials:
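Noncovalent complex of NS2B hydrophilic domain and NS3 protease domain, 25 nM final, in 10 mM Tris-HCl pH 8.0, 0.01% Tween 20. AMC fluorescence change over 15 min at room temperature was fitted to a 4-parameter Hill equation.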

Assay [3] has as its system Zika virus NS2B-NS3 protease (linked construct). As to the kind of experiment: Primary screen NINDS Rhodamine qHTS for Zika virus inhibitors (AID 1347160). Further: nearly all actives have a fitted effect of over 55% in size. Further: potency means the concentration at half of the fitted maximal effect. Summed up:
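Enzyme (25 nM, linked NS2B-NS3) was preincubated 15 min with compound in 10 mM Tris-HCl pH 8.0, 0.01% Tween 20. Rhodamine110 substrate (1.5 microM) was then added and fluorescence read at start and after 15 min.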

The test system of assay [4] is Zika virus NS2B-NS3 protease. As to the kind of experiment: Primary screen GU AMC qHTS for Zika virus inhibitors (AID 1347154). Further: nearly all actives have a fitted effect of over 70% in size. The essentials:
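Unlinked Zika NS2B hydrophilic domain/NS3 protease domain noncovalent complex (25 nM final) in 10 mM Tris-HCl pH 8.0, 0.01% Tween 20, with AMC peptide substrate. Fluorescence (ex 340, em 450 nm) change over 15 min, room temperature; percent inhibition fitted to 4-parameter Hill equation.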

For assay [5], the system named is Zika virus NS2B-NS3 protease (linked construct). The experiment in a line: Confirmatory screen NINDS AMC qHTS for Zika virus inhibitors (AID 1347152). Further: nearly all actives have a fitted effect of over 70% in size. Further: potency means the concentration at half of the fitted maximal effect. Summed up:
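Purified NS2B-NS3 protease with NS2B hydrophilic domain linked to NS3 protease domain by flexible linker, 1 nM final in 10 mM Tris-HCl pH 8.0, 0.01% Tween 20. Compounds preincubated 15 min, room temperature; Bz-Nle-KRR-AMC 10 microM (Km 18.3 µM); 15-min fluorescence change, 4-parameter Hill fit.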

The subject of assay [6] is Zika virus NS2B-NS3 protease (unlinked complex). The experiment in a line: Confirmatory screen GU AMC qHTS for Zika virus inhibitors (AID 1347153).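 Further: enzyme at 25 nM with substrate at 10 µM below its Km of 18.3 µM; potency means the concentration at half of the fitted maximal effect; nearly all actives have a fitted effect of over 70% in size.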 Summed up:
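Fluorescence change (ex 340/em 450 nm) over 15 min, ~20% substrate conversion, normalized to no-inhibitor and no-enzyme controls, then Hill-fitted. Unlinked protease at 25 nM; AMC peptide 10 µM.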

Assay [7] in a line: Confirmatory screen GU Rhodamine qHTS for Zika virus inhibitors qHTS (AID 1347157). Further: nearly all actives have a fitted effect of over 70% in size. Further: potency means the concentration at half of the fitted maximal effect. Summed up:
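Unlinked NS2B/NS3, 25 nM; Rhod110 peptide, 1.5 microM; compounds, up to 114 microM. Reaction run 15 min at RT in 10 mM Tris-HCl pH 8.0, 0.01% Tween 20; kinetic fluorescence change fitted with a 4-parameter Hill model.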

A short description of assay [8]: Confirmatory screen NINDS Rhodamine qHTS for Zika virus inhibitors (AID 1347161). Further: nearly all actives have a fitted effect of over 60% in size. Further: potency means the concentration at half of the fitted maximal effect. The essentials: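 Kinetic fluorescence (Ex 480 nm, Em 540 nm) over 15 min with 1.5 microM Rhodamine110 peptide and 25 nM linked protease.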
Assay [9] relates to Zika virus NS2B-NS3 protease (linked). As to the kind of experiment: 384 well plate NINDS AMC confirmatory qHTS for Zika virus inhibitors (AID 1347163). Further: nearly all actives have a fitted effect of over 50% in size. Further: potency means the concentration at half of the fitted maximal effect. Summed up: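 Enzyme (5, 30 or 60 nM final) first met test compounds for ~15 min. The AMC-tagged peptide Ac-VKTGKR-AMC followed at 30 microM. Fluorescence was then recorded at 25 min and scaled against no-enzyme and no-inhibitor wells.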

The test system of assay [10] is Zika virus NS2B-NS3 protease (linked construct). As to the kind of experiment: 384 well plate NINDS Rhodamine confirmatory qHTS for Zika virus inhibitors (AID 1347164).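 Further: fluorescence from protease cleavage of Ac-LKRR-rhodamine 110 substrate; nearly all actives have a fitted effect of over 65% in size.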 Further: potency means the concentration at half of the fitted maximal effect. Summed up: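 Linked protease at a final 5 nM, 30 nM or 60 nM was preincubated ~15 min with compounds, then given 10 microM Ac-LKRR-Rhodamine 110. Fluorescence (ex 485/em 538 nm) after 25 min in the dark at room temperature.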

Assay [11] can be described thus: HepG2 cells viability qHTS for Zika virus inhibitors (AID 1347168). Summed up:
(§1)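 To flag cytotoxic protease inhibitors, viability is measured by ATP-dependent luminescence (CellTiter Glo) after cells attached overnight receive compound for 24 to 48 hours in DMEM with 4% FBS.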

A short description of assay [12]: Tertiary RLuc qRT-PCR qHTS assay for Zika virus inhibitors (AID 1347169). Further: nearly all actives have a fitted effect of over 55% in size. Further: potency means the concentration at half of the fitted maximal effect. Summed up:
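Vero cells (1,000 per well) plated overnight at 37 degrees C, treated with compound in DMSO, then infected with recombinant ZIKV-RLuc (Cambodian) at MOI 1-2 for 48-72 hrs. Live-cell Renilla luciferase substrate added; luminescence read after 1-1.5 hrs.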

Assay [13] in a line: Vero cells viability qHTS for Zika virus inhibitors (AID 1347167). Summed up:
as §1

The nature of assay [14]: ZIKV-mCherry secondary qHTS for Zika virus inhibitors (AID 1347158). Further: top concentration of the series differs between compounds. Summed up:
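Read-out is percent infection: mCherry-positive Vero cells (nuclear-proximal intensity >450 RFU, 3 SD above negative controls) counted by high-content imaging of Hoechst-stained, PFA-fixed wells after 48-72 h with ZIKV-mCherry at MOI 1 and compound.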

With `CCC(C)/C=C(C)/C=C/c1cc2c(cn1)C(=O)C(C)(OC(C)=O)C(O)=C2Cl` (stereo not given), the Potency in assay [1] was 10 µM (active).
`CC[C@]1(O)CC2CN(CCc3c([nH]c4ccccc34)[C@@](C(=O)OC)(c3cc4c(cc3OC)N(C)[C@H]3[C@@](O)(C(=O)OC)[C@H](OC(C)=O)[C@]5(CC)C=CCN6CC[C@]43[C@@H]65)C2)C1` (stereo not given in full): the result in assay [2] was inactive. In [3], the Potency result was “inactive”.
In the case of `Nc1ccccc1N`, the Potency result in assay [4] is “inactive”.
Consider `O=C(O)/C=C/c1ccc(-c2ccc(O)c(C34CC5CC(CC(C5)C3)C4)c2)cc1`, for which the Potency is 35 µM (active) in assay [5]; 44.1 µM (active) in assay [6]; 1.11 µM (active) in assay [7]; 2.24 µM (active) in [1]; 2.24 µM (active) in assay [3]; 1.24 µM (active) in [8]. The figures for the Potency in [10] and in assay [12] were 3.55 µM (active) and 0.415 µM (active), respectively. Besides, the Potency result in [9] is “inactive”. Moreover, the result in assay [11] was inactive.
Regarding `C=C1[C@H](OC(C)=O)[C@H]2[C@@H](OC(C)=O)[C@](C)(OC(C)=O)C[C@]2(OC(C)=O)C(=O)[C@H](C)/C=C/C(C)(C)C(=O)[C@H](OC(=O)C(C)CC)[C@H]1OC(C)=O` (stereo not given in full), in [1], the Potency entry was “inactive”.
As for `COc1cc2c3c(cc4ccccc4c3c1O)NC2=O`, the Potency in assay [1] was 22.4 µM (active).
For `CC1(C)CC[C@]2(C(=O)O)CC[C@]3(C)C(=CCC4[C@@]5(C)C[C@@H](O)[C@H](O)C(C)(C)C5CC[C@]43C)C2C1` (stereo not given in full), the Potency in assay [7] was 8.57 µM (active); in assay [1], 14.1 µM (active); in [3], 10 µM (active); in assay [8] it was 6.07 µM (active); in assay [9], 56.2 µM (active); in [10], 6.31 µM (active). In assay [12], the Potency was 9.06 µM (active). The result in assay [13] and in assay [11] was inactive.
With `O=C1NC(Cc2c[nH]c3ccccc23)C(=O)NC1Cc1c[nH]c2ccccc12` (stereo not given), in assay [1], the Potency result was “inactive”.
On to `CS(=O)(=O)c1ccc([C@H](CC2CCCC2)C(=O)Nc2nccs2)cc1`, for which the Potency result in [1] is “inactive”.
Take `O=S(=O)(c1ccccc1)c1cnc2c(N3CCNCC3)cccc2c1`: the Potency result in assay [7], in assay [8] and in [12] was “inactive” in each case.
As to `O=C(O)Cc1ccc2oc(-c3ccc(NC(=O)/C=C/c4ccc(Br)cc4)c(F)c3)nc2c1`, the Potency in assay [5] was 15.6 µM (active); in assay [6], 13.9 µM (active); in assay [7] it was 3.12 µM (active); in assay [1], 3.16 µM (active); in assay [3], 3.16 µM (active); in [8] it was 2.21 µM (active). Moreover, the Potency result in assay [14], in [9], in [10] and in [12] was “inactive” in each case. Further, the compound was called inactive in assay [13] and in assay [11].
`COc1cc(Nc2nc3ccccc3nc2NS(=O)(=O)c2ccc(NC(=O)c3ccc(OC)c(C)c3)cc2)cc(OC)c1`: the Potency in assay [5] was 12.4 µM (active); in assay [6], 11.1 µM (active); in [7], 3.12 µM (active); in assay [1], 2.82 µM (active); in assay [3] it was 8.91 µM (active); in assay [8] it was 2.78 µM (active). In assay [10], the Potency was 22.4 µM (active). In addition, in assay [9], the Potency entry is “inactive”. The outcome in [13] and in assay [11] was inactive.
In the case of `COc1ccc(C(=O)n2c(C)c(Cc3cccc(O[C@@H](C)C(=O)O)c3)c3cc(OC(F)(F)F)ccc32)cc1`, the Potency in assay [5] was 17.5 µM (active); in assay [6], 22.1 µM (active); in assay [7], 2.78 µM (active); in assay [1], 3.16 µM (active); in assay [8], 1.11 µM (active); in assay [9], 12.6 µM (active). Besides, the Potency entry in assay [10] was “inactive”. The call in [13] and in [11] was inactive.
For `CC1(C)CCC(C)(C)c2cc(C3(c4ccc(C(=O)O)cc4)OCCO3)ccc21`, the Potency is 44.1 µM (active) in assay [5]; 39.3 µM (active) in [6]; 12.4 µM (active) in assay [7]; 10 µM (active) in [1]; 5.62 µM (active) in assay [3]; 7.84 µM (active) in assay [8]. Further, in assay [9], the Potency result is “inactive”. Also, the outcome in [13] and in assay [11] was inactive.
In the case of `C=C[C@H]1[C@H](O[C@@H]2O[C@H](CO)[C@@H](O)[C@H](O)[C@H]2O)OC=C(C(=O)OC)[C@H]1CCOC(=O)c1cc(O)c(O)c(O)c1`, the Potency entry in assay [5] and in assay [12] was “inactive” in each case. Also, the Potency in [1] is 15.8 µM (active); in assay [3], 8.91 µM (active); in [8], 10.8 µM (active). Moreover, the result in [13] and in assay [11] was inactive.
Consider `CC(C)[N+]1(C)C2CCC1CC(OC(=O)C(CO)c1ccccc1)C2` (stereo not given), for which the Potency entry in assay [4], in [1] and in assay [3] was “inactive” throughout.
